The values below come from PubChem BioAssay (Tox21).

The structures appear in SMILES notation. Records with an inconclusive call do not appear. Active and inactive are the calls of the source. Calls come from the whole dose curve; as a rule, active = well fitted cell-killing curve with a large enough effect in the repeat runs; inconclusive = weak or mixed curves, or effect the other way; inactive = flat fitted curve, though single readings scatter.
% is set by controls: 0 for no effect and ±100 for the full control effect; potency is the fitted concentration of half-maximal effect.

The test is described as follows: qHTS RealTime-Glo MT Cell Viability Assay in HEK293 cells - 16 hour (AID 1224872). For activity change, negative = cytotoxicity: top concentration of the series differs between compounds. Note: nearly all actives have a fitted effect of over 50% in size. The following applies: RealTime-Glo luminescence; series mostly up to 76.8 µM; activity change, negative = cytotoxicity: at the top concentration. An excerpt: National Center for Advancing Translational Sciences [NCATS]
NIH Chemical Genomics Center [NCGC]
U.S. Environmental Protection Agency [EPA]
National Institutes of Environmental Health Sciences [NIEHS]
National Toxicology Program [NTP]
U.S. Food and Drug Administration [FDA]
Measure of cell viability is critical in the cell-base assay. Analysis of cell viability is necessary for the characterization of cell responses to cytotoxic drugs and environmental stress. A RealTime-Glo MT Cell Viability Assay to monitor cell viability in real time of continues cell culture during 40 hours of compound treatment was used to screen Tox21 10K library compounds in Hek293 cells. The RealTime-Glo MT Cell Viability Assay is a nonlytic, homogeneous, bioluminescent method to measure cell viability in real time using a simple, plate-based method. The assay involves adding NanoLuc luciferase and a cell-permeant prosubstrate to cells in culture. Viable cells reduce the proprietary prosubstrate to generate a substrate for NanoLuc luciferase. This substrate diffuses from cells into the surrounding culture medium, where it is rapidly used by the NanoLuc Enzyme to produce a luminescent signal. The signal correlates with the number of viable cells, making the assay well suited for cytotoxicity studies.
Tox21 Assay Protocol Summary:
The mixture of Hek293 cell suspension and reagents were dispensed at 600cells/6 ul/well in 1536-well tissue culture treated black solid bottom plates using a Multidrop dispenser. After the assay plates were incubated at a 37 C/5% CO2 incubator for 5 hours, 23 nL of compounds dissolved in DMSO, positive and negative controls was transferred to the assay plate by a pintool work station. The plates were incubated at 37 C for 40 hours. The luminescence intensity were measured at 0h, 8h, 16h, 24h, 32h and 40h time points using ViewLux plate reader during compound treatment.
`CN1CCC[C@@H]1CCO[C@](C)(c1ccccc1)c1ccc(Cl)cc1`: the Potency was 19 µM (active).

`O=C(O)c1cc(-c2ccc(F)cc2F)ccc1O`: the “activity change, negative = cytotoxicity” value was -0.617% [at 35.3 µM] (inactive).

Turning to `CCCCCCCC/C=C\CCCCCCCCN`, the Potency was 21.3 µM (active).

With `CCCCCCOC(=O)C(C)CC` (stereo not given), the “activity change, negative = cytotoxicity” value was -4.75% (inactive).

In the case of `CCc1cccc(CC)c1NC(=O)CN(CC(=O)O)CC(=O)O`, the “activity change, negative = cytotoxicity” value is 2.97% [at 35.3 µM] (inactive).

Regarding `CCCCC(CC)COC(=O)CCCCC(=O)OCc1ccccc1` (stereo not given), the “activity change, negative = cytotoxicity” value is 1.33% (inactive).

As for `CC1(C)CCC[C@]2(C)[C@H]3CCO[C@]3(C)CC[C@@H]12`, the “activity change, negative = cytotoxicity” value is 2.39% (inactive).

Take `CCC(CC)C(C)CCOC(C)=O` (stereo not given): the “activity change, negative = cytotoxicity” value is 13% (inactive).

With `c1cnccn1`, the “activity change, negative = cytotoxicity” value is -1.56% (inactive).

With `C=C(C)c1cccc(C(=C)C)c1`, the “activity change, negative = cytotoxicity” value is -1.22% (inactive).

Regarding `CCCCC(CC)CN1CN(CC(CC)CCCC)CC(C)(N)C1` (stereo not given), the Potency is 9.52 µM (active).

With `CC[C@H](C)COC(=O)/C=C/c1ccc(N=Cc2ccc(OC)cc2)cc1`, the Potency was 21.8 µM (active).

As to `O=[N+]([O-])c1cccc(C(F)(F)F)c1`, the “activity change, negative = cytotoxicity” value was 3.8% (inactive).

For the molecule `CCCCCCCCCCOC(=O)c1ccccc1C(=O)OCCCCCCCC`, the “activity change, negative = cytotoxicity” value is 6.1% (inactive).

As for `Nc1ccc(C(=O)O)c(O)c1`, the “activity change, negative = cytotoxicity” value was -1.54% [at 35.3 µM] (inactive).

Regarding `O=C(O)CCN(C1(C(=O)NO)CCCC1)S(=O)(=O)c1ccc(Oc2ccc(F)cc2)cc1`, the “activity change, negative = cytotoxicity” value is 11% (inactive).

On to `O=c1[nH]c(=O)n([C@H]2C[C@H](O)[C@@H](CO)O2)cc1F`, for which the “activity change, negative = cytotoxicity” value was -13.7% [at 35.3 µM] (inactive).

`COc1cc(S(=O)(=O)O)c(C)cc1N=Nc1c(O)ccc2cc(S(=O)(=O)O)ccc12`: the “activity change, negative = cytotoxicity” value was -3.53% (inactive).

`Cc1c(C)c([N+](=O)[O-])c(C(C)(C)C)c([N+](=O)[O-])c1C`: the “activity change, negative = cytotoxicity” value is -6.42% (inactive).

Take `OC[C@@H](O)[C@@H](O)CO`: the “activity change, negative = cytotoxicity” value is 6.33% (inactive).

As for `O=C(O)O`, the activity change, negative = cytotoxicity was 1.92% [at 6.97 µM] (inactive).

For `COC(=O)c1ccccc1C`, the “activity change, negative = cytotoxicity” value is -6.67% (inactive).

Turning to `Cc1cc(C(C)(C)C)cc(C)c1CC1=NCCN1`, the “activity change, negative = cytotoxicity” value is -8.31% [at 35.3 µM] (inactive).

As for `C=CCn1c(=O)n(CC=C)c(=O)n(CC=C)c1=O`, the “activity change, negative = cytotoxicity” value was -1.88% (inactive).

Regarding `O=C(/C=C/c1ccccc1)OC/C=C/c1ccccc1`, the “activity change, negative = cytotoxicity” value was -4.2% (inactive).

For the molecule `CC(C)CCCCCOC(=O)CCS`, the “activity change, negative = cytotoxicity” value is -11.9% (inactive).

Take `CC(N=C(NC#N)Nc1ccncc1)C(C)(C)C` (stereo not given): the “activity change, negative = cytotoxicity” value is 0.712% [at 35.3 µM] (inactive).

In the case of `COC1=C(OC)C(=O)C(CCCCCCCCCCO)=C(C)C1=O`, the Potency is 2.39 µM (active).

Turning to `CC(C(=O)O)c1ccc2c(c1)[nH]c1ccc(Cl)cc12` (stereo not given), the “activity change, negative = cytotoxicity” value was -0.197% [at 35.3 µM] (inactive).

For the molecule `Cl[Si](Cl)(c1ccccc1)c1ccccc1`, the “activity change, negative = cytotoxicity” value was -5.01% (inactive).

As for `OC1CCCc2ccccc21` (stereo not given), the “activity change, negative = cytotoxicity” value is 4.15% (inactive).

In the case of `CC(C)OC(=O)C(O)(CC(=O)O)CC(=O)O`, the “activity change, negative = cytotoxicity” value was -0.485% (inactive).

`C[C@H]1NCc2cc(-c3ccc4c(=O)c(C(=O)O)cn(C5CC5)c4c3OC(F)F)ccc21`: the activity change, negative = cytotoxicity was -1.72% [at 15.8 µM] (inactive).

As for `CCCCCCCCCCC[C@@H](C[C@@H]1OC(=O)[C@H]1CCCCCC)OC(=O)[C@H](CC(C)C)NC=O`, the Potency is 13.4 µM (active).

Regarding `Cc1cccc(C)c1NC(=O)c1ccc(N)cc1`, the “activity change, negative = cytotoxicity” value is -1.82% [at 35.3 µM] (inactive).

As for `C1CCC(SSC2CCCCC2)CC1`, the “activity change, negative = cytotoxicity” value was -13.3% (inactive).

`CCCC1CCC(=O)CC1`: the “activity change, negative = cytotoxicity” value was 5.55% (inactive).

Consider `C[C@@H](O)[C@H](N)C(=O)O`, for which the activity change, negative = cytotoxicity was -1.06% [at 15.8 µM] (inactive).

As for `Cc1cccc(C(=O)O)c1O`, the “activity change, negative = cytotoxicity” value was 1.58% [at 35.3 µM] (inactive).

Regarding `CCc1oc2ccccc2c1C(=O)c1cc(I)c(O)c(I)c1`, the “activity change, negative = cytotoxicity” value was -7.9% [at 35.3 µM] (inactive).
